Screening results: PubChem, several laboratories
tim10-1 inh: inhibits growth of tim10-1 mutant yeast | actives 2.2% (n = 330,000) | S. cerevisiae tim10-1 ts strain growth, BacTiter-Glo, 24 h | inhibition, % at 20 µM | AID 463190;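 active = inhibition of at least 40%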;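 note: mutant grown at 25 °C; 0% = DMSO wells with yeast and 100% = wells holding no yeast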
TIM10 inh: TIM10 yeast growth inhibition | actives 1.4% (n = 330,000) | inhibition, % at 10 µM | S. cerevisiae TIM10 strain growth, BacTiter-Glo luminescence, 24 h;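 active = inhibition of 40% or more at the single tested concentration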;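 note: wild-type TIM10 isogenic control strain grown at permissive 25 °C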
PfHsp90 yeast 2: growth inhibition of yeast expressing Plasmodium Hsp90 | actives 0.32% (n = 310,000) | S. cerevisiae expressing PfHsp90, BacTiter-Glo ATP, 48 h; yeast lacking PDR1 and PDR3 efflux regulators | inhibition, % at 9.4 µM;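 active = every replicate shows inhibition above about 80%, whatever the replicate mean, limit read from the data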;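 note: 0% = DMSO neutral controls and 100% = 20 µM radicicol positive controls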
V-ATPase pH: regulators of yeast V-ATPase proton transport. S. cerevisiae, pHLuorin cytosolic pH fluorescence. response, % at 10 µM. AID 504577. actives 0.37% (n = 350,000); in the data active = response mostly above about 7.3%, no sharp cut-off; inactive = mostly below about 5.4%; note: actives read high
tim23-1 inh: inhibits growth of tim23-1 mutant yeast; actives 1.3% (n = 330,000); S. cerevisiae tim23-1 growth, BacTiter-Glo luminescence, 24 h; inhibition, % at 20 µM;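 active = growth inhibition of the mutant yeast at or above 50%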;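 note: temperature-sensitive mutant grown at 25 °C; plate controls were DMSO-treated mutant yeast for no effect and medium wells lacking yeast for full effect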
SKKanGAS inh: SKKanGAS growth inhibition | inhibition, % at 7.5 µM | AID 1662 | actives 1.3% (n = 300,000) | S. pyogenes SKKanGAS, kanamycin growth, BacTiter-Glo, 6 h;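 active = mean replicate score, as percent of positive control median, at least 50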;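 note: strain carries kanamycin resistance gene driven by streptokinase promoter and grows in 40 µg/ml kanamycin; loss of luminescence reflects streptokinase promoter inhibition or plain growth inhibition; 0% = median of DMSO wells and 100% = positive control at its reference dose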
* = called active by the depositor; ? = inconclusive; . = not tested or not shown. Hits are enriched below; roughly 4.6% of the tested compounds scored in any of these assays.

SMILES	tim10-1 inh	TIM10 inh	PfHsp90 yeast 2	V-ATPase pH	tim23-1 inh	SKKanGAS inh
CCOc1ccccc1/C=C(/NC(=O)c1ccccc1)C(=O)N1CCCCC1	26.8	5.8	-5.3	-1.4	15.0	9.2
CCN(CC)C(=O)N1CCN(S(=O)(=O)c2ccc(C)cc2)CC1	14.6	2.2	.	2.0	13.7	0.0
N#Cc1c(N)nc(Sc2ccc(Cl)cc2)c(C#N)c1-c1ccccc1Cl	-10.0	-2.5	0.5	-0.3	-10.9	74.8*
Oc1cccc2ccc(/C=C/c3ccccc3Br)nc12	17.7	-1.4	98.3*	3.8	27.6	103.0*
COc1cccc(-c2nnc(Nc3nc4c(F)cccc4s3)o2)c1	-5.4	-10.7	2.8	1.5	5.5	67.6*
COc1ccc(CSCCNC(=S)Nc2ccccc2)cc1Cl	24.2	28.2	-29.6	-2.0	38.5	62.7*
C=CC[C@H](CC(=O)N(CCO)Cc1ccccc1)C(=O)N[C@H](COC(=O)[C@@H](CC=C)CC(=O)OC(C)(C)C)c1ccccc1	13.1	3.6	-3.2	6.2	18.7	.
O=C1NC(=S)/C(=C\c2ccc(-c3ccccc3Cl)o2)S1	.	.	4.2	5.3	.	114.4*
Clc1ccc(-c2cc3ccccc3nc2N2CCCC2)cc1	7.2	11.5	.	4.3	25.5	69.2*
CO[C@H]1C=CO[C@@]2(C)Oc3c(C)c(O)c4c(O)c(c(C=NN5CCN(C6CCCC6)CC5)c(O)c4c3C2=O)NC(=O)C(C)=CC=C[C@H](C)[C@H](O)[C@@H](C)[C@@H](O)[C@@H](C)[C@H](OC(C)=O)[C@@H]1C	14.6	12.4	.	.	18.4	105.4*
O=C1N/C(=N\N=C\c2ccc3ncccc3c2)SC1Cc1ccc(SC(F)F)cc1 (stereo not drawn)	2.9	1.4	1.4	2.4	5.4	.
CC(=O)c1cccc(NC(=O)C(C)OC(=O)CCc2nc3ccccc3c(=O)[nH]2)c1 (stereo not drawn)	-15.8	-9.5	-1.2	6.1	-12.8	.
C#CCOCCOCCOCCNc1nc(N2CCN(C(=O)CCCCCCCCCCNC(=O)[C@H](CCCCN)n3cc(C[C@@H](C)CC)nn3)CC2)nc(N2CCN(C(=O)CCCCCCCCCCNC(=O)[C@H](CCCCN)n3cc(C[C@@H](C)CC)nn3)CC2)n1	.	.	47.0	8.4	.	?
O=C(CSc1nnc2ccc(-c3ccc(F)cc3)nn12)N1CCCC1	-7.7	-0.2	-26.8	19.7*	13.1	-8.4
COCc1cc(Sc2c(Cl)cccc2Cl)nc(-c2ccccc2)n1	-3.8	-7.3	-11.4	1.3	12.1	66.5*
Cc1ccc(NC(=S)NCC23C=CC(O2)C2C(=O)N(c4ccc(C)cc4)C(=O)C23)cc1 (stereo not drawn)	35.9	11.1	106.5*	0.3	28.8	-5.9
Cc1cccc(C(=O)NC(=S)NNC(=O)COc2c(C)cccc2C)c1	-1.0	6.1	-6.5	1.4	-22.0	107.2*
Cc1ccc(NC(=O)CN(C)Cc2nc3c(Br)cc(Br)cc3c(=O)[nH]2)cc1	21.4	25.2	-14.4	-3.3	-32.3	60.5*
COc1ccc(-c2nc(NC(=O)c3ccco3)sc2C)cc1	.	.	.	1.8	.	.
CCOC(=O)C1C(=O)NC(N2CCCCC2)=NC1c1ccco1 (stereo not drawn)	-15.1	0.6	2.5	14.9*	-5.8	-2.3
Cc1cccc(C(=O)NC(=S)NNC(=O)Cc2ccccc2)c1	1.0	12.9	108.7*	-2.2	40.3	19.7
Cc1ccc(-n2ncc3c2CCCC3NC(=O)c2ccccc2N2CCOCC2)cc1C (stereo not drawn)	36.8	-13.7	114.0*	-0.9	13.7	-2.0
CCOc1ccc(C(=O)NCC2CCCN2S(=O)(=O)c2cccs2)cc1 (stereo not drawn)	11.7	9.7	12.6	2.3	26.7	52.5*
CCCCn1c(SCCN2CCCCC2)nc2c1c(=O)n(C)c(=O)n2C	.	.	.	2.2	.	.
CC(=O)OCC1=C(C(=O)O)N2C(=O)C(NC(=O)c3ccc(COc4cccc(Cl)c4Cl)o3)C2SC1 (stereo not drawn)	13.2	8.9	-10.3	2.8	16.1	71.6*
SMILES	tim10-1 inh	TIM10 inh	PfHsp90 yeast 2	V-ATPase pH	tim23-1 inh	SKKanGAS inh
NC1CCN(c2nc3c(cc2F)c(=O)c(C(=O)O)cn3-c2ccc(F)cc2F)C1 (stereo not drawn)	2.9	5.6	-12.2	2.7	-22.9	103.3*
Cn1c(SCc2ccc(C#N)cc2)nnc1-c1ccncc1	-13.8	-11.7	13.3	-2.8	-10.4	-4.0
Cc1[nH]c2ccccc2c1/C=N\NC(=O)c1ccccc1Cl	.	.	.	-2.5	.	.
Cc1[nH]c2ccccc2c1/C=N/NC(=O)C1CC1(c1ccccc1)c1ccccc1 (stereo not drawn)	4.5	15.6	9.3	-2.8	12.8	54.9*
COc1cc2sc3cc(NCc4ccc5c(c4)OCO5)ccc3c(=O)c2cc1OC	12.8	21.1	-5.3	0.8	23.8	.
O=C(CN(c1ccccc1F)S(=O)(=O)c1ccccc1)NC1CCCCCC1	25.6	22.0	23.3	-2.6	37.5	3.5
Cc1noc(/C=C/N(C)C)c1S(=O)(=O)N1CCCC(C(=O)Nc2ccc(F)cc2F)C1 (stereo not drawn)	23.1	5.3	-2.6	3.7	19.7	1.3
O=c1cc(N2CCCCC2)c(-c2ccccc2)nn1Cc1c(Cl)cccc1Cl	19.3	11.1	-60.1	3.3	23.5	107.1*
O=C(Nc1ncc2c(n1)-c1ccccc1CC2)c1cccs1	26.0	27.3	1.2	0.5	38.2	4.0
Cc1nnc(-c2ccccc2)nc1N1CCOCC1	-8.7	0.0	1.6	0.3	10.2	-1.1
COc1ccc(-c2nc(C(=O)NCCCN3CCOCC3)cc3c2[nH]c2ccccc23)cc1OC	16.8	-3.0	47.2	-0.2	2.7	9.2
CC(=O)Nc1ccc(C=NNC(=O)CCCC(=O)NN=Cc2ccc(NC(C)=O)cc2)cc1	.	.	-13.4	1.6	.	.
CCn1cc(C(=S)N2CCC(C(N)=O)CC2)c2ccccc21	3.0	15.9	.	1.5	-6.4	8.3
O=C(CCNC(=O)c1ccco1)Nc1ccc(Cl)cc1F	-6.8	4.4	-23.5	2.8	6.0	-3.0
COc1ccc2nc(N/C(N)=N/C(=S)Nc3c(C)cccc3C)nc(C)c2c1	24.2	28.5	-80.3	-0.5	23.1	50.7*
COc1cccc(/C=N/Nc2cc(-n3nc(C)cc3-c3ccccc3)ncn2)c1O	30.8	24.4	-8.3	1.3	34.7	117.2*
COCCCNC(=S)NNC(=S)Nc1cccc(Cl)c1	24.7	33.2	-16.4	-3.6	20.1	52.0*
CN(C)S(=O)(=O)c1ccc2c(c1)Cc1cc(S(=O)(=O)N(C)C)ccc1-2	-18.5	15.3	-10.0	-1.5	17.5	-0.4
Cc1ccc2cccc(NS(=O)(=O)c3ccccc3)c2n1	9.6	6.9	.	.	18.1	54.9*
